{"source": "the OligoGym collection", "data": [{"target": "PTPN7", "test": "pooled miR-30 sensor sort-seq; sequence = guide strand", "details": "shRNA", "values": [{"sequence": "ATTGATGTAATCTCCGTCCTCC", "sensor-assay potency score (higher = more potent)": 0.571}, {"sequence": "TTCTTCTTCCAGTTGCTTGGGG", "sensor-assay potency score (higher = more potent)": 0.0231}, {"sequence": "TAGTGGACACATTTCTCCTTGC", "sensor-assay potency score (higher = more potent)": -0.219}]}, {"target": "PTPRT", "test": "pooled miR-30 sensor sort-seq; sequence = guide strand", "details": "shRNA", "values": [{"sequence": "TAATCGAACACCAGCCTCCAGA", "sensor-assay potency score (higher = more potent)": -0.958}, {"sequence": "TAGTGTAGAGAATCGAGGCTGG", "sensor-assay potency score (higher = more potent)": 0.97}, {"sequence": "TATCTTGTTTGTCTCTTCCAAA", "sensor-assay potency score (higher = more potent)": -1.13}, {"sequence": "TATTGTAGTAGAGAGAACGGAA", "sensor-assay potency score (higher = more potent)": -0.217}, {"sequence": "TATCTGATATTCATTGACCTGA", "sensor-assay potency score (higher = more potent)": -0.134}, {"sequence": "TTTGTGACCATGACGATGCTGG", "sensor-assay potency score (higher = more potent)": 0.113}, {"sequence": "TTGGTCTTGATCTTGAGCCTAT", "sensor-assay potency score (higher = more potent)": -0.529}, {"sequence": "TAAGTCATCTGCATCCTCGGTT", "sensor-assay potency score (higher = more potent)": 0.728}, {"sequence": "TAGATTTTTTAACACAGCCATG", "sensor-assay potency score (higher = more potent)": -1.72}, {"sequence": "TTTGCTTTGAGGCACTTCCTTT", "sensor-assay potency score (higher = more potent)": -1.11}, {"sequence": "TTGAGTCGCAATGTAGTGCCGA", "sensor-assay potency score (higher = more potent)": -0.352}, {"sequence": "TAGTTGATCTCGTAGAGCGTGA", "sensor-assay potency score (higher = more potent)": -0.257}]}, {"target": "PXDN", "test": "pooled miR-30 sensor sort-seq; sequence = guide strand", "details": "shRNA", "values": [{"sequence": "TGTAGTGGTAACTTGTTCCGTT", "sensor-assay potency score (higher = more potent)": 0.669}, {"sequence": "TTCAGCTTGAGCAGCTCCGTGG", "sensor-assay potency score (higher = more potent)": -0.881}, {"sequence": "TTTTCCACTTTCTGTCACCTGA", "sensor-assay potency score (higher = more potent)": 0.0535}, {"sequence": "TTGTAGTGGTAACTTGTTCCGT", "sensor-assay potency score (higher = more potent)": -0.383}, {"sequence": "TATAGCTCTGTCAACAGTCGCA", "sensor-assay potency score (higher = more potent)": -0.0838}, {"sequence": "TATCTGATTAAAGTGCAGGTAT", "sensor-assay potency score (higher = more potent)": -0.445}, {"sequence": "TTCACAGTTCAGCTCTTCCGGG", "sensor-assay potency score (higher = more potent)": -0.633}, {"sequence": "TTCCAGAACAAACTCTCTGAAG", "sensor-assay potency score (higher = more potent)": -1.36}, {"sequence": "TTGAGTTTATAGCTCTGTCAAC", "sensor-assay potency score (higher = more potent)": -1.24}, {"sequence": "TTCTATCTGATTAAAGTGCAGG", "sensor-assay potency score (higher = more potent)": -0.41}, {"sequence": "TTGAGGTCGACCATCAAGCCAT", "sensor-assay potency score (higher = more potent)": -0.562}]}, {"target": "PXN", "test": "pooled miR-30 sensor sort-seq; sequence = guide strand", "details": "shRNA", "values": [{"sequence": "AACATGTCGAAGTAGTCCTTGC", "sensor-assay potency score (higher = more potent)": -0.89}, {"sequence": "TCGTGCTCGAAGAAGCTGCCGT", "sensor-assay potency score (higher = more potent)": -0.594}, {"sequence": "TTGTTGAGCTGCTTGAGGCAGA", "sensor-assay potency score (higher = more potent)": -0.264}, {"sequence": "TTTCACAGTAGGGCTGTCCATC", "sensor-assay potency score (higher = more potent)": -0.695}, {"sequence": "TTGAGTTGGCCTCATCTGCAGG", "sensor-assay potency score (higher = more potent)": -0.889}, {"sequence": "TAGTTCTCCAGGATGGCCCGGG", "sensor-assay potency score (higher = more potent)": -0.505}, {"sequence": "TAGGCTTCTCTTTCGTCAGGGG", "sensor-assay potency score (higher = more potent)": 0.384}, {"sequence": "TTCTCGTGGAACCCTTCGGGAC", "sensor-assay potency score (higher = more potent)": -1.59}, {"sequence": "TAGAAATCTATCAAAGTCGGTA", "sensor-assay potency score (higher = more potent)": 0.0963}, {"sequence": "TACAGCGTTCAGTTCCAGCAGC", "sensor-assay potency score (higher = more potent)": -0.582}, {"sequence": "TTCAGTTCCAGCAGCAGGCGGT", "sensor-assay potency score (higher = more potent)": -0.708}, {"sequence": "TTGCAGTAGTAGCAGCGCGGGG", "sensor-assay potency score (higher = more potent)": -1.51}]}]}
